Data as given in ChEMBL document CHEMBL4513216, “Probing the Open Global Health Chemical Diversity Library for Multistage-Active Starting Points for Next-Generation Antimalarials” (ACS Infect Dis, 2020).
Among all 69,000 compounds or so, about 8,600 (12%) showed an effect of 50% or more. For the sample, strong results were picked, then their nearest neighbours and some compounds at random.

Tested on: Plasmodium berghei
Experiment: Screen against P. berghei liver stage (PbLuc), transformed with Luciferase, at 10uM
Type: functional, HepG2
Conditions: tested at 10 uM

Row | SMILES | INHIBITION
1 | COCCN1CCC(NCc2ccc(Cl)cc2)C1 (configuration not stated) | 23.4%
2 | CCOc1ccc(C(=O)N2C[C@@H]3CC[C@H]2CN(C)C3)cc1OCC | 28%
3 | C=C(C)COc1ccccc1CNC(CC)c1ccnn1C (configuration not stated) | 36.7%
4 | CC(C)N(C)Cc1cc(=O)n2c(n1)CN(S(=O)(=O)C1CC1)CCC2 | 25.6%
5 | Cc1noc(CN(Cc2cccs2)C2CCS(=O)(=O)C2)n1 (configuration not stated) | 49.8%
6 | CCc1nc(CN2CCOC(Cn3cncn3)C2)no1 (configuration not stated) | -7.31%
7 | Cc1cc(NC(=O)C2CN(Cc3ccccc3)CCO2)ccn1 (configuration not stated) | 96.2%
8 | Cc1cnn(CC2CN(Cc3cccnc3)CCO2)c1 (configuration not stated) | -7.81%
9 | Cc1cccc(CN2CCC3(CC2)CC(c2cccnc2)C(=O)N3C)n1 (configuration not stated) | 20.6%
10 | COc1ccc(CNc2c(C)nn(C(C)C)c2C)cc1OC | 62.8%
11 | Cn1nnc2c1CCN(Cc1ccncc1)C2COCC1CC1 (configuration not stated) | 35.4%
12 | CC(C)NC(=O)NC[C@H]1OC[C@@H](NCc2ccc(S(C)(=O)=O)cc2)[C@@H]1O | 49.5%
13 | CNc1cc(C2CN(Cc3cccnc3NC)CCO2)nc(C)n1 (configuration not stated) | 1.62%
14 | CCOC(=O)CCn1cnc2onc(-c3ccc(OC)cc3)c2c1=O | 71.4%
15 | O=C(N1CCCC1)N1C[C@@H]2CN(Cc3ccoc3)CCO[C@@H]2C1 | 80%
16 | Cc1noc(C)c1CN(C)c1nccc(C(F)(F)F)n1 | -25.7%
17 | Cc1cnn(C2CN(Cc3nc(-c4cccnc4)no3)C2)c1 | 18.2%
18 | Cc1noc2ncc(C(=O)NCC3CCS(=O)(=O)C3)cc12 (configuration not stated) | -49.1%
19 | CN(C)C[C@@H]1OC[C@H]2CN(Cc3ccoc3)CC[C@H]21 | -87.7%
20 | CO[C@H]1CN(C(=O)c2ccc(-c3ccccc3)[nH]2)CC[C@H]1N | -22.4%
21 | Cc1cccc(-n2cnc(Cl)c2CO)c1 | 28%
22 | O=C(c1cnccn1)N1CCc2onc(CN3CCOCC3)c2C1 | 45.5%

Row | SMILES | INHIBITION
23 | Cc1sc2nc(CCN)nc(N3CCS(=O)(=O)CC3)c2c1C | 31.3%
24 | COCCC(=O)N1CCCC(CCC(=O)NCc2ccccc2F)C1 (configuration not stated) | -4.12%
25 | CN(Cc1ccccc1O)CC1CCCN(CCc2ccc(Cl)cc2)C1 (configuration not stated) | 5.36%
26 | Cc1ncsc1C(=O)NC1CCN(CCC#N)CC1 | 14.4%
27 | COc1cccc(C2CC(=O)Nc3nc(N4CCOCC4)sc32)c1OC (configuration not stated) | 13.4%
28 | COCCNC(=O)c1ccc(NCc2csc(C)n2)cc1Cl | 16%
29 | Cn1c(N2CCOCC2)nc2cc(C(=O)N[C@@H]3CC[C@@H](N)C3)ccc21 | 33.4%
30 | CC(C)COC(=O)N1CCCN(C(C)c2nnc(CC(C)C)o2)CC1 (configuration not stated) | 4.22%
31 | CCc1ncc(C(=O)N2CCCN(C3CCCCC3)CC2)cn1 | 37.7%
32 | CC(C)(C)c1nc(C(C)(C)NC(=O)C2CC(=O)N(CC3CC3)C2)no1 (configuration not stated) | -17.6%
33 | O=C(c1ccco1)N1CC[C@H]2[C@H]1CCN2CC1CCOCC1 | 25%
34 | CSCC(=O)N1CCCN(c2ccccc2C)CC1 | 84.5%
35 | Cc1ccc2nc(C(=O)N3CCCC[C@]4(C)NC(=O)CCC[C@H]34)cn2c1 | -56.2%
36 | CC[C@@H](Cn1ncc2ccccc2c1=O)NC(=O)c1cnc(C)cn1 | -20.6%
37 | CC(C)n1cnnc1CCNCc1cn(CCC(N)=O)c2ccccc12 | 6.94%
38 | CC(=O)N1CCCc2ccc(S(=O)(=O)N3CCCCC3C)cc21 (configuration not stated) | 54.4%
39 | CCOCC1CN(C(=O)Cc2ccccn2)Cc2c1cnn2C (configuration not stated) | 26.4%
40 | COc1cccc(CN(C)C(=O)CN2CCN(CCO)CC2)c1 | 13.7%
41 | CCOC(=O)N1CCN(c2nc(CCN)nc3sc(C)c(C)c23)CC1 | 90.7%
42 | CCOc1cc(C)nc(N2CCN(C(=O)c3csnn3)CC2)n1 | 33.8%
43 | CNC(=O)C(C)CN(C)C(=O)Nc1cc(F)cc(Br)c1 (configuration not stated) | 83.3%
44 | CNC(=O)[C@@H]1C[C@@H](N)CN1C(=O)CCSCc1ccccc1 | -15.1%

Row | SMILES | INHIBITION
45 | NC(=O)N1CCC2(CCN(Cc3cccc(F)c3)CC2)CC1 | -13.2%
46 | CN(C)CC1(O)CCCN(Cc2cnc(-c3ccco3)nc2)CC1 (configuration not stated) | 6.28%
47 | O=C(Cc1cccs1)N1CC[C@H]2[C@H]1CCN2Cc1cccnc1 | -25.8%
48 | COc1cccc(CNC(=O)c2cc(C)nc(N3CCCCC3)n2)c1 | 4.97%
49 | Cc1cnn(CC2CCCN2C(=O)c2ccc(Cl)cc2F)c1 (configuration not stated) | 3.73%
50 | Cc1ccc(-c2[nH][nH]c(=O)c2CCN)cc1 | 44.9%
51 | Fc1ccc(NCc2nnsc2Cl)c(OC(F)F)c1 | 47.4%
52 | COc1ccc(C2(NC(=O)c3ccc(=O)n(C)n3)CCCC2)cc1 | 17.7%
53 | Cc1nc(N2CCN(C)CC2)ncc1C(=O)N1C[C@@H](C)[C@@](C)(O)C1 | 34.9%
54 | COc1ccc(CN2CCCC(N3CCCC3)C2)cc1Cn1cncn1 (configuration not stated) | 34.1%
55 | Cc1cc(C(=O)N2CCC3(CC2)COCCN(c2cccnc2)C3)[nH]n1 | 24.6%
56 | CN(CC(N)=O)C(=O)c1cc(Cl)c(Cl)n1C | 8.4%
57 | Cc1cnn(CC2CCCCN2Cc2nccn2CC(F)(F)F)c1 (configuration not stated) | -61.4%
58 | NS(=O)(=O)c1ccc(NCc2ccccc2)cc1C(F)(F)F | 77.7%
59 | CC1CCCN(CCCNC(=O)c2cn(C)nc2-c2cccnc2)C1 (configuration not stated) | 13.2%
60 | CCOc1cc(NC(=O)N2CCC3(CCOCC3)C2)ccc1C | -38.1%
61 | Cc1ccccc1C(=O)N1CC[C@@H]2CN(c3ncccn3)CCO[C@@H]2C1 | 47.4%
62 | COCC1CN(Cc2ccncc2)Cc2nn(C)cc21 (configuration not stated) | -5.05%
63 | CC(C)N(C)CC(=O)NCC(Cc1ccc(F)cc1)C(N)=O (configuration not stated) | -16%
64 | Cc1cccc(CN2C(=O)CCC23CCN(c2ccccn2)CC3)n1 | -11%
65 | N#Cc1ccnc(N2CCC(NCCN3CCOCC3)CC2)c1 | 66.5%
66 | Cc1cnc(N2CCCOC(CN3CCCCC3)C2)nc1 (configuration not stated) | 34.1%

Row | SMILES | INHIBITION
67 | Cc1nn(C)c2ncnc(N3CCCC(OCc4cccnc4)C3)c12 (configuration not stated) | 25.1%
68 | CC(C)OCCN1CCN(c2ccc(CN(C)C)cn2)CC1 | 25.4%
69 | CCc1c(C)nc2n(c1=O)CC(C(=O)NCc1cccs1)CS2 (configuration not stated) | 35.8%
70 | CCOCC1CN(C(=O)c2cccnc2)Cc2cnn(C)c21 (configuration not stated) | -2.35%
71 | CC(C)NC(=O)Nc1cccc2c1CCN(S(C)(=O)=O)C2 | 45.7%
72 | Cc1cc(C)nc(C2CCN(C3CCCCC3)C2)n1 (configuration not stated) | -36.4%
73 | c1ccc(-c2cc(CN3CCC(c4ccn[nH]4)CC3)on2)cc1 | 73.5%
74 | Cc1cccc(C)c1OCC(=O)NC(C)c1nnc2n1CCC2 (configuration not stated) | -29.2%
75 | O=C(NCC(O)c1ccc(F)c(F)c1)c1cccnc1O (configuration not stated) | 36.8%
76 | Cc1nc(NC(=O)c2c(-n3cnnn3)sc3c2CCCC3)sc1C | 93.7%
77 | CCCn1nccc1-c1cc(C2CCN(C(C)=O)CC2)ccn1 | 12.3%
78 | CCC[C@@H]1CN(c2ncnc3sccc23)C[C@H]1C(=O)O | -7.98%
79 | CC(=O)N1CCCC(c2nc(N(C)C)ncc2-c2cccc(F)c2)C1 (configuration not stated) | 74.9%
80 | Cc1nc(CN2CCc3ncnc(C)c3CC2)cs1 | 56.3%
81 | CCc1cccc2cc(CN)c(=O)[nH]c12 | 10.365%
82 | CS(=O)(=O)N1CCc2sc(C(=O)NCCc3ccccn3)cc21 | -47.8%
83 | Cc1cnn(CCC(=O)N2CCN(c3nccs3)CC2)c1 | 23.5%
84 | Fc1cccc(C(NCc2ncc[nH]2)c2ccccc2)c1 (configuration not stated) | 78.2%
85 | CC(C)[C@@H]1CN(c2ccc(C(F)(F)F)cn2)C[C@H]1NS(C)(=O)=O | 26.4%
86 | Cn1c(=O)c2c(n3ncnc13)NC(=O)CC2c1ccc(F)cc1 (configuration not stated) | 54%
87 | Cc1nccn1CC1CCCN(C(=O)Cc2ccsc2)C1 (configuration not stated) | 42.5%
88 | CN1C(Cn2cccn2)C[C@@H]2CN(Cc3nccs3)CC[C@@H]21 (some centres not stated) | 20.4%

Row | SMILES | INHIBITION
89 | COc1cc(N2CCCC(c3nccn3Cc3ccncc3)C2)ncn1 (configuration not stated) | 54.7%
90 | Fc1ccc(CN2Cc3nccn3CC(CN3CCOCC3)C2)cc1 (configuration not stated) | 32.2%
91 | Cc1cccc(N2CCC3(CCCC(=O)N3)CC2)n1 | -77.4%
92 | CC(C)c1nc(CN(C)C(=O)C(O)c2ccc(Cl)cc2)cs1 (configuration not stated) | -15.6%
93 | CCc1nccn1C1CCCN(C(=O)c2ccn(-c3ccccc3)n2)C1 (configuration not stated) | 52.2%
94 | O=S(=O)(c1cccs1)N1CCN2C[C@H](OCC3CC3)C[C@H]2C1 | 8.85%
95 | NC(=O)C(Cc1ccccc1)NS(=O)(=O)Cc1ccccc1F (configuration not stated) | 50.5%
96 | COc1cccc(CNc2cc(N3CCCC3CO)ncn2)n1 (configuration not stated) | -14.6%
97 | Cc1cc(C)n(CC2CCN(CC(O)Cn3cccn3)CC2)n1 (configuration not stated) | -12.2%
98 | CCOCC(=O)N1CCc2c(CN(C)C)nn(C(C)C)c2C1 | 23.1%
99 | O=C(c1ccoc1)N1C[C@@H]2[C@@H](C1)OCC(=O)N2Cc1cccnc1 | 16.8%
100 | CC(c1cccnc1)N(C)Cc1cc(O)c2cc(F)ccc2n1 (configuration not stated) | 66.8%
101 | CC(NC(=O)NCCCn1cncn1)c1ccc(C#N)cc1 (configuration not stated) | 24.75%
102 | COc1ccc(C(=O)Nc2cc(CC(C)C)nn2C)cc1 | 22.3%
103 | CC(C)n1nc2c(cc1=O)CN(Cc1nnc(C3CC3)o1)CC2 | -25.9%
104 | COc1ccccc1-n1c(C)cc(CNC(=O)NC(C)C)c1C | 25.1%
105 | CN1C[C@@H](O)[C@]2(CCN(C(=O)c3ccccc3)C2)S1(=O)=O | 8.61%
106 | CC(C)c1nnc2ccc(N3CCC(C(=O)Nc4nccs4)CC3)nn12 | 79.8%
107 | Cc1cccc(CNC(=O)Nc2ccn(CCN(C)C)n2)c1 | -23.8%
